Only some compounds are listed: those with a hit (about 19% of all), similar ones and a draw of the others.
IL1B secr inh = inhibitors of inflammasome signaling (IL-1 beta secretion). THP-1 LPS/ATP IL-1B secretion, AlphaLISA, 16 h; stronger effect = lower value. activity change, % at 57.5 µM. 360,000 tested, 4.7% active; in the data active = activity change below about -50%; inconclusive = mostly about -30% to -49%
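Secreted IL-1B measured by AlphaLISA bead assay after 16 h compound exposure of THP-1 cells; compounds (final up to 57.5 uM) added 1 h before LPS (250 ng/mL) and ATP (1.25 mM) stimulation; lower signal means less secretion.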
HT1080NT lethal = kills 2HG-producing HT-1080-NT fibrosarcoma cells; HT-1080-NT fibrosarcoma viability, CellTiter-Glo ATP luminescence, 48 h; 360,000 tested, 1.6% active; Potency, µM (highest dose often 46.1 µM), inactives show top-dose activity, negative = less viability, usual class: cytotoxic;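 also: NT is the 2HG producing partner of a matched IDH1 knockdown line; potency is read from the fitted curve at half-maximal effect; 0% = DMSO-treated cells and -100% = media-only wells without cells; nearly all actives have a fitted effect of over 55% in size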
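Fibrosarcoma NT cells, 750 per well in 5% FBS RPMI, were exposed to compound for 48 hours. Viability: CellTiter-Glo luminescence.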
HT1080 IDH1KD tx = toxicity to HT-1080 IDH1 knockdown cells (counter line); Potency, µM (highest dose often 46.1 µM), without a hit: top-dose activity, negative = toxicity, most hits filed as cytotoxic; 360,000 tested, 2% active; HT-1080 IDH1 knockdown viability, ATP luminescence, 48 h;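 also: potency is read from the fitted curve at half-maximal effect; 0% = DMSO wells and -100% = cell-free medium wells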
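Luminescent ATP read-out (CellTiter-Glo, 10 min at room temperature) after 48 h compound exposure at 37 °C gave viability of IDH1-knockdown HT-1080 cells. Activity was normalised to DMSO and cell-free wells, then fitted as concentration-response curves.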
TDP1 cell CPT = growth inhibition of DT40 Tdp1-/-;hTDP1 cells with camptothecin (screen for TDP1 inhibitors). 420,000 tested, 12% active. Potency, µM (titrated, usually from 46.2 µM), for the others: at the top dose activity change, negative = growth inhibition, hits mostly inhibitors. chicken DT40 Tdp1-/-;hTDP1 cells + 20 nM CPT, ATP luminescence, 48 h. AID 686979; also: potency is read from the fitted curve at half-maximal effect; nearly all actives have a fitted effect of over 55% in size
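Chicken DT40 Tdp1-/- cells stably complemented with human TDP1 were seeded at 400 cells/well in medium containing 20 nM camptothecin, exposed to pin-transferred compounds, and grown at 37 °C for at least 48 hr. Viability was read as ATP luminescence.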
DT40 TDP1 no CPT = qHTS for Inhibitors of human tyrosyl-DNA phosphodiesterase 1 (TDP1): qHTS in cells in absence of CPT. DT40 Tdp1-/- hTDP1 cells, no CPT, ATP luminescence, 48 h. Potency, µM (series often up to 46.2 µM), for inactives: at the highest dose activity change, negative = growth inhibition, actives largely listed as inhibitors. 420,000 tested, 15% active. AID 686978, 2013; also: potency is read from the fitted curve at half-maximal effect; nearly all actives have a fitted effect of over 55% in size
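Readout: luminescence from CellTiter-Glo after 30 min in the dark at RT. Cells: DT40 Tdp1-/- with stable hTDP1, 400/well. Exposure: compounds alone, ≥48 hr, 37 °C.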
Numbers without * were called inactive; i = inactive; u = inconclusive; x = no result shown; ! = a repeat was not active; [ ] = remark or other dose. Unless noted, calls follow the shape of the dose curve; as a rule, active = well fitted curve in the direction sought with a large enough effect; inconclusive = small, poorly fitted or top-dose-only effect, or another doubt; inactive = no such curve, though single readings can be large; an effect the other way counts as inactive or inconclusive. Unless noted, % is scaled to controls: 0 for no effect and ±100 for the full control effect.

SMILES | IL1B secr inh | HT1080NT lethal | HT1080 IDH1KD tx | TDP1 cell CPT | DT40 TDP1 no CPT
O=C(NCc1cccc(C(F)(F)F)c1)c1[nH]c(C(F)(F)F)nc1-c1ccccc1 | 34.3 | u | u | u | u
CCOc1ccc(C(=O)Nc2cccc(NC(=O)c3ccc(C(C)(C)C)cc3)c2)cc1Br | x | x | x | u | 5.8µM*
CCCCNC(=O)C1(C)CCC(=O)N1CCOc1ccccc1 (configuration not stated) | 24.7 | 10.6% | 11.8% | -4.0% | 0.7%
Cc1cccc2c(Nc3ccc4c(c3)OCO4)nc(CN3CCC(N4CCCCC4)CC3)nc12 | x | x | x | 14.6µM* | 20.6µM*
CC(C)(C)c1ccc(OCc2ccc(C(=O)N3CCOCC3)o2)cc1 | 35.7 | u | u | u | 25.9µM*
O=C(Nn1c(-c2ccncc2)nc2ccccc2c1=O)c1ccc([N+](=O)[O-])cc1Cl | 16.3 | 2.3% | 2.0% | -5.8% | 3.6%
CS(=O)(=O)N(Cc1ccc(Cl)cc1)c1ccc(C(=O)N2CCN(c3ccccc3)CC2)cc1 | -50.7* | -17.1% | -13.6% | u | u
CSc1ccc(CN2C(=O)C(F)(F)Oc3c(C(C)=O)cccc32)cc1 | -7.1 | -1.4% | -1.1% | 18.4µM* | 16.4µM*
COc1ccc(C)cc1NC(=O)C1CCCN(S(=O)(=O)c2cccnc2)C1 (configuration not stated) | 0.0 | -0.2% | -0.5% | -22.4% | -9.6%
CCOc1cc(/C=N/NC(=O)c2cccc([N+](=O)[O-])c2)ccc1OS(=O)(=O)c1ccccc1 | -10.7 | u | u | u | 18.4µM*
c1ccc(CNc2ncnc3c2oc2ccccc23)nc1 | 37.6 | -3.8% | -2.5% | -12.1% | -14.9%
COc1cc(CN2CCN(CCCc3ccccc3)C(CCO)C2)cc(OC)c1O (configuration not stated) | 21.4 | 1.2% | 2.5% | 6.51µM* | 6.51µM*
COC(=O)N/N=C(\C)c1cccs1 | -6.0 | 1.1% | -6.8% | -6.7% | -6.2%
O=C1c2cccc3c([N+](=O)[O-])ccc(c23)C(=O)N1c1ccc(Cl)cn1 | -91.9* | 4.47µM* | 1.58µM* | 3.26µM* | 3.66µM*
Cc1ccc(C(=O)CC2(O)C(=O)N(CCc3ccccc3)c3ccc(Br)cc32)o1 (configuration not stated) | -18.6 | -12.7% | -18.2% | u | 16.4µM*
COc1cc(NC(=O)C2CCN(S(=O)(=O)c3cccs3)CC2)cc(OC)c1 | -14.2 | -0.7% | -11.4% | 18.4µM* | u
CCC(C)(C)n1nnnc1C(c1ccc(F)cc1)N1CCN(C(=O)c2ccco2)CC1 (configuration not stated) | -5.5 | -2.9% | -2.8% | 0.1% | -14.9%
COCCn1cc(-c2csc(N)n2)c2ccccc21 | -10.3 | -2.5% | 10.7% | -14.7% | u
Cc1ccc(NC(=O)C2CCN(c3nc(C)cc(C)n3)CC2)cc1 | 8.4 | -0.5% | 4.4% | u | u
COc1cccc2c1C(=O)c1c(O)c3c(c(O)c1C2=O)C[C@@](O)(C(=O)CO)C[C@@H]3O[C@H]1C[C@H](N)[C@H](O)[C@H](C)O1 | -107.4* | 9.2µM* | 0.326µM* | 0.206µM*! | 0.0206µM*!
CCN(Cc1nc2cc(Cl)ccc2c(=O)[nH]1)C(=O)COc1ccccc1Cc1ccccc1 | -1.1 | 2.2%[9.24 µM] | -22.0% | u | u
CCc1cccc(NC(=O)Cn2c(-c3ccc(F)cc3)cc(C(C)=O)c2C)c1 | x | x | x | 13µM* | 16.4µM*
COC(=O)C[C@H]1C=C[C@@H](NC(=O)Nc2c(C)noc2C)[C@@H](CO)O1 | 13.8 | 18.8% | 18.1% | -0.2% | 3.2%
CCOc1ccc(-n2ccnc2SCC(=O)NCc2ccc3c(c2)OCO3)cc1 | -3.3 | -2.1% | -10.7% | u | u
Cc1cc(C)c(C#N)c(SCc2nnc(-c3ccccc3[N+](=O)[O-])o2)n1 | -2.5 | u | -22.5% | 25.9µM* | 20.6µM*
SMILES | IL1B secr inh | HT1080NT lethal | HT1080 IDH1KD tx | TDP1 cell CPT | DT40 TDP1 no CPT
O=C1c2ccccc2C(=O)N1c1ccccc1 | -19.2 | 9.3% | 6.7% | 0.6% | 6.7%
O=C(c1ccccc1)c1ccc(CN2C(=O)c3ccccc3C2=O)o1 | 8.1 | -0.7% | 5.4% | -4.9% | -1.7%
Cc1cc(C)cc(NC(=O)C2CCCN2S(=O)(=O)c2ccc3nc(-c4ccccc4)[nH]c3c2)c1 (configuration not stated) | x | x | x | u | 14.6µM*
CCCCNC(=S)N=Nc1c(O)[nH]c2ccccc12 | -17.4 | -3.8% | u | u | 10.3µM*
COc1ccc(-c2cc(C(=O)N3CC(C)CC(C)C3)c3ccccc3n2)cc1OC (configuration not stated) | -14.4 | 0.0% | -0.8% | u | u
Nc1ncnc2c1ncn2C1OC(CO)C(O)C1N (configuration not stated) | 11.8 | 9.4% | 0.1% | -24.4% | u
CCN1CCCc2cc(CN(CCN3CCOCC3)C(=S)Nc3ccc(OC)c(Cl)c3)ccc21 | 0.0 | 0.4% | -2.5% | u | 9.2µM*
C=CC[C@H](CC(=O)N[C@H](CO)Cc1ccccc1)C(=O)N[C@@H](COC(=O)[C@@H](CC=C)Cc1ccc(F)cc1)Cc1c[nH]c2ccccc12 | -16.9 | -4.2% | -12.8% | u | u
COC(=O)C1(C(C[N+](=O)[O-])c2ccc(C)cc2)C(=O)NCC1c1ccco1 (configuration not stated) | -4.6 | -1.5% | -11.6% | u | u
O=C(Nc1nc(-c2cccs2)c(-c2cccs2)s1)C1CCCC1 | 0.0 | -1.1% | -17.6% | 16.4µM* | 14.6µM*
CCOC(=O)NN1C(=O)c2ccccc2NC1c1ccc(OC)cc1OC (configuration not stated) | 10.2 | 6.2% | 1.8% | 0.1% | -4.6%
CCOC(=O)C[C@H]1c2cc(F)ccc2S(=O)(=O)N1Cc1ccc(OC)cc1 | 39.0 | 13.6% | 6.5% | u | u
CCOc1ccc(S(=O)(=O)n2c(C)nc3ccccc32)cc1 | 42.0 | u | -27.6% | u | 20.6µM*
Cc1ccc(C(=O)N2CCN(c3ccc(NC(=S)NC(=O)c4cccs4)cc3)CC2)cc1 | -54.5* | -13.8% | -3.7% | u | 20.6µM*
Cc1ccc(N2CCN(C(=O)c3cc(C(=O)c4ccccc4C)c[nH]3)CC2)c(C)c1 | u | 9.5% | 5.1% | u | 23.1µM*
Cc1cc(C)nc(SC2CC(=O)N(c3ccc(Cl)cc3)C2=O)n1 (configuration not stated) | 15.4 | 5.6% | 1.4% | u | 20.6µM*
COc1cc(C(=O)OCCc2c(C)nc3nc[nH]n3c2=O)cc(OC)c1OC | 0.0 | 10.5% | 7.6% | 10.3% | 1.0%
CC(C)CNc1cc(Cl)c(S(=O)(=O)NCC(C)C)cc1C(=O)O | 25.9 | -0.6% | 11.6% | -7.6% | -28.4%
CCOC(=O)N1CCN(S(=O)(=O)c2ccc(C(=O)N(CCN(CC)CC)c3nc4c(C)cccc4s3)cc2)CC1 | 4.1 | -2.6% | 4.5% | u | -28.4%
c1ccc2c3c([nH]c2c1)-c1[nH]ncc1CC3 | -27.6 | u | -28.9% | 16.4µM* | u

Screening data (PubChem)
